Measured values reported in PubChem BioAssay (NCI).
About 83,000 compounds went through this panel and 20% of them were active in at least one assay; those are over-represented in the sample as a whole.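 For each line, cells grew in 96-well plates with the test compound present at a single concentration for 48 hours.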 The source made the active and inactive calls. How the source made its calls: active means growth percent below 10; inactive means the rest.

Legend:
Test in all cases: NCI-60 one-dose screen, 48 h (100 = growth as untreated, 0 = no growth, -100 = all killed)
Settings in all cases: 10 µM unless noted
[1] = system: SK-MEL-2 melanoma
[2] = system: SN12C renal
[3] = system: UO-31 renal
[4] = system: TK-10 renal
[5] = system: ACHN renal
[6] = system: CAKI-1 renal
[7] = system: A498 renal
[8] = system: MOLT-4 leukemia
[9] = system: CCRF-CEM leukemia

Measured: growth

CCC(=O)NC(O)C(Cl)(Cl)C(C)Cl (stereo not given)
inactive: [1] 106% | [2] 98.8% | [3] 91.5% | [4] 112% | [5] 100% | [6] 99.4% | [7] 107% | [8] 108%

CC(=O)c1ccc(-n2c(-c3cc(-c4ccsc4)n[nH]3)n[nH]c2=S)cc1
inactive: [1] 86.9% | [2] 98.3% | [3] 89.5% | [4] 98% | [5] 88.4% | [6] 92.7% | [7] 111% | [8] 87.6%

CC(C)N1CCN(c2ccncc2S(=O)(=O)N2CCN(C)CC2)CC1
inactive: [1] 107% | [2] 98.4% | [3] 87.3% | [4] 101% | [5] 101% | [6] 98.5% | [7] 107% | [9] 98.4% | [8] 104%

CC1=C(C(=O)Nc2ccc(F)cc2)C(c2ccc(Cl)cc2)C2=C(CC(C)(C)CC2=O)N1 (stereo not given)
inactive: [1] 97.5% | [2] 86.7% | [3] 64% | [4] 113% | [5] 94.4% | [6] 72.7% | [7] 54.4% | [9] 78.8% | [8] 73.1%

CCN(CC)CCCC(C)N/C(c1cccc(OC)c1)=c1\c(=O)[nH]n(-c2c3ccccc3nc3ccccc23)c(=O)\c1=C(/NC(C)CCCN(CC)CC)c1cccc(OC)c1 (stereo not given)
active: [1] -75.2% | [2] 5.78% | [3] -48.5% | [4] -23% | [5] -61.8% | [6] 1.65% | [7] -85.9% | [8] -22.7%

COc1ccc(-c2n[nH]nc2-c2cc(OC)c3c(c2)OCO3)cc1
inactive: [2] 23% | [3] 20.1% | [4] 47.7% | [5] 29.6%
active: [1] 6.64% | [6] -2.7% | [7] -9.3% | [9] -4.86% | [8] -15.3%

COC1CC(N)C2OC(c3ccccc3)OCC2O1 (stereo not given)
inactive: [1] 114% | [2] 99.3% | [3] 97.6% | [4] 101% | [5] 99.3% | [6] 96.8% | [7] 111% | [9] 93.3% | [8] 100%

Clc1ncnc2scc(C3COc4ccccc4O3)c12 (stereo not given)
inactive: [1] 107% | [2] 86.6% | [3] 59.5% | [4] 110% | [5] 96.2% | [7] 97% | [9] 22.3% | [8] 74.7%
active: [6] -18.7%

COc1ccc(-c2cnc3ccnn3c2-c2cc(OC)c(OC)c(OC)c2)cc1
inactive: [1] 36.9% | [2] 42% | [3] 48.3% | [4] 59.6% | [5] 47.3% | [6] 46.5% | [9] 16.3% | [8] 46.7%
active: [7] -5.57%

CC(=O)c1c(O)c(C)c(O)c2c1OC1=CC(=O)/C(=C(/C)N)C(=O)C12C (stereo not given)
inactive: [1] 94.8% | [2] 92.8% | [3] 77.8% | [4] 99.4% | [5] 88.4% | [6] 87.1% | [7] 74.1% | [9] 93.1% | [8] 73.3%

CCc1ccc(-c2ccc(NC3CCCCCC3)nn2)cc1S(N)(=O)=O
inactive: [1] 99.3% | [2] 101% | [3] 102% | [4] 93.4% | [5] 96.1% | [6] 96.6% | [7] 107% | [8] 91.7%

COc1cccc(NC(=O)[C@H](C(C)C)n2c(=O)[nH]c3ccccc3c2=O)c1
inactive: [1] 101% | [2] 105% | [3] 101% | [4] 105% | [5] 104% | [6] 97.6% | [7] 114% | [9] 94.8% | [8] 96.8%

Oc1ccc(Cl)cc1-c1cc(-c2ccccc2Cl)[nH]n1
inactive: [1] 77.5% | [2] 69.5% | [3] 38.6% | [4] 86.8% | [5] 59% | [6] 75.9% | [7] 96.1% | [8] 28.5%

Cc1ccc(N2C3c4ccccc4N(S(=O)(=O)c4ccc(C)cc4)C2c2ccccc2N3S(=O)(=O)c2ccc(C)cc2)cc1
inactive: [1] 111% | [2] 94.9% | [3] 91.1% | [4] 128% | [5] 95.2% | [6] 100% | [7] 97% | [9] 89.2% | [8] 93.5%

O=C(/C=C/c1ccccc1)C(Br)C(Br)c1ccccc1 (stereo not given)
inactive: [1] 40.9% | [2] 41.4% | [7] 85.1%
active: [3] -88.1% | [4] -31.1% | [5] -65.9% | [6] -44.4% | [9] -41.4% | [8] -25%
